# RecA splice inh: blocks M. tuberculosis RecA intein splicing; P9WHJ3; 290,000 compounds, 0.75% hits; cell-free RecA intein splicing, fluorescence; inhibition, % (no concentration beside the values); in the data active means inhibition above about 30%;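 further: 0% = vehicle wells and 100% = reference inhibitor control wells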
# Mtb hypoxia inh: inhibitors of hypoxia-regulated fluorescent reporter in Mycobacterium tuberculosis; M. tuberculosis hypoxia-regulated fluorescent reporter, fluorescence; AID 1159583; 300,000 compounds, 0.1% hits; fluorescence inhibition, % (test concentration not listed); in the data active means fluorescence inhibition mostly above about 23%, no sharp cut-off; inactive means mostly below about 17%
# Mtb betalactam: beta-lactam sensitization of Mtb H37Rv | M. tuberculosis H37Rv growth with meropenem, percent inhibition | inhibition, % at 25 µM | 330,000 compounds, 0.27% hits;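 further: growth measured after seven days incubation then overnight dye step; 0% = bacteria only wells and 100% = bacteria with antibiotic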
# UGM FP inh: blocks M. tuberculosis UGM enzyme; P9WIQ1; purified UGM, fluorescence polarization probe displacement; inhibition, % at 10 µM; 320,000 compounds, 0.06% hits; in the data active means inhibition above about 10%, passing the limit was not always enough
# Target sequence (P9WIQ1 whole entry, looked up): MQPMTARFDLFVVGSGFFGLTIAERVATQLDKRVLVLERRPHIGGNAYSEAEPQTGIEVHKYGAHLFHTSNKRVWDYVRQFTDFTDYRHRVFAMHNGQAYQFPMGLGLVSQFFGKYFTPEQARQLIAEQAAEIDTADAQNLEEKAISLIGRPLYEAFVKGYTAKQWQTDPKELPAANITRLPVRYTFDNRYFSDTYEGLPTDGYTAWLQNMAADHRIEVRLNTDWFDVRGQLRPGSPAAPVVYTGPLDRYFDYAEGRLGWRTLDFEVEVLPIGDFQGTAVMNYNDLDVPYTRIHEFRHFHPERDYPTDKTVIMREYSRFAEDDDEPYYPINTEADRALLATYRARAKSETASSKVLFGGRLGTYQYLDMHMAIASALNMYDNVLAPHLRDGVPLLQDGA
# Rv3671c inh: inhibitors of M. tuberculosis serine protease Rv3671c | P9WHR9 | inhibition, % at 5.96 µM | 320,000 compounds, 0.048% hits | AID 2606; in the data active means inhibition above about 38%;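 further: extracellular domain of Rv3671c used as enzyme; 0% = enzyme with DMSO and 100% = no enzyme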
# GFP chromo cs: counter-screen: blocks GFP chromophore formation; cell-free GFP chromophore formation, fluorescence; EC50, µM; shares compounds with RecA splice inh; 2,100 compounds, 83% hits
# * = called active by the depositor; nt = no result given. Only some compounds are listed: those with a hit (about 0.77% of all), similar ones and a draw of the others. Unless noted, how the calls were made is not given here.
SMILES,RecA splice inh,Mtb hypoxia inh,Mtb betalactam,UGM FP inh,Rv3671c inh,GFP chromo cs
CCN1C(=O)c2cccc3c(Cl)ccc(c23)C1=O,1,-1,-6,2,5,nt
CCOC(=O)CSc1ccc2ccccc2n1,0,4,19,-1,1,nt
CCCCN1C(=O)/C(=C/C=C2\SCCN2C)SC1=S,-1,25,nt,nt,nt,nt
COc1ccc(/C=C2/SC(=S)N(CCCC(=O)Nc3cccc(O)c3)C2=O)cc1,38*,1,0,-4,-12,>38
CC=C(C)C(=O)OC1c2cc(OC)c(OC)c(OC)c2-c2c(cc3c(c2OC)OCO3)CC(C)[C@]1(C)O (some centres not stated),nt,11,nt,nt,nt,nt
CCCCCC(=O)Cc1cc(O)cc2c1C(=O)Oc1cc(O)c(C(=O)O)c(CCCCC)c1O2,66*,nt,-5,5,-44,7.2*
Nc1ccc(N2CCOCC2)c2nonc12,95*,5,0,0,-104,23*
Cc1ccc(-c2nnc(SCCC(=O)N3CCOCC3)o2)cc1,-1,19,68,2,5,nt
C=CCC(CC(=O)NCCO)C(=O)NC(COC(=O)C(CC=C)Cc1ccc(F)cc1)Cc1ccccc1 (configuration not stated),nt,12,nt,nt,nt,nt
O=[N+]([O-])c1cc([N+](=O)[O-])c2cc3ccccc3nc2c1,93*,nt,100,3,3,4.9*
CC1=C(C(=O)OC(C)C)C2(O)C(=O)c3ccccc3C2(O)N1 (configuration not stated),32*,nt,-6,0,-74,27*
Oc1ccc2c3c1OC1c4oc5ccccc5c4C[C@@]4(O)C(C2)N(CC2CC2)CC[C@]314 (some centres not stated),nt,0,nt,nt,nt,nt
Nc1ccn(CC(=O)NC(CO)Cc2c[nH]c3ccccc23)c(=O)n1 (configuration not stated),nt,10,nt,nt,nt,nt
CC(=O)c1ccc(OC(=O)c2cccs2)cc1,35*,0,22,1,5,>38
COc1cc(/C=C/c2ccc3cccc([N+](=O)[O-])c3n2)ccc1OCC(=O)O,10,6,nt,1,15,nt
Cc1cccc(N(Cc2ccccc2)C(=O)CCl)c1,58*,36*,nt,nt,nt,9.9*
COc1ccc(OC)c(C2CC(=O)C(C)C(c3cc(OC)ccc3OC)N2)c1 (configuration not stated),0,4,-4,-2,3,nt
CCCNC(=O)c1nnsc1S(=O)c1ccc(Cl)cc1 (configuration not stated),55*,24,nt,nt,nt,39*
CCNc1ccccc1CP(=O)(c1ccccc1)c1ccccc1O (configuration not stated),32*,nt,10,6,30,2.2*
CCOC(=O)c1c(OCC)[nH]c2c1cc(O)c1ccccc12,95*,7,24,-1,16,4.3*
CC(=O)Nc1cccc(NC(=O)CSc2ncc(C(=O)Nc3ccccc3)c(=O)n2C)c1,47*,15,90,-1,-3,40*
OCCC1CC(O)C(O)[C@@]2(CCc3ccccc3CO2)O1 (some centres not stated),nt,3,nt,nt,nt,nt
CC(C)(C)OC(=O)N/N=C\c1ccc(OC(=O)c2ccco2)cc1,43*,nt,26,0,9,>38
O=C(NCc1ccco1)c1cccc2c1C(=O)c1ccc(C=Cc3ccccc3)cc1S2(=O)=O,nt,10,nt,nt,nt,nt
O=C(OCn1ncc(Cl)c(Cl)c1=O)c1ccccc1Cl,89*,12,100,-5,-3,5.2*
SMILES,RecA splice inh,Mtb hypoxia inh,Mtb betalactam,UGM FP inh,Rv3671c inh,GFP chromo cs
COc1ccc(OC)c(Nc2cc3ccccc3c(=O)[nH]2)c1,83*,2,1,5,-122,1.9*
Cc1cc(-c2[nH]nc3c2C(c2cccc(O)c2)C(C#N)=C(N)O3)c(C)s1 (configuration not stated),83*,0,-3,-2,1,9.3*
O=C(NC1CC1)C1=CC(c2csc3ccccc23)CC(OCc2ccc(CO)cc2)O1 (configuration not stated),nt,13,nt,nt,nt,nt
CC(C)c1ccc(/C=C(\c2nc3ccccc3[nH]2)S(=O)(=O)c2ccccc2)cc1,80*,0,8,-1,-43,9.4*
COc1ccccc1N=Nc1c(C)[nH][nH]c1=O,1,19,3,1,6,nt
COc1ccc(C2CC(c3cccs3)=NN2C(=O)c2ccccc2)cc1OC (configuration not stated),1,11,-6,-2,-5,nt
CN(C)CCOc1ccc(C(C)(C)c2ccccc2)cc1,3,nt,-6,0,4,nt
Cc1ccc(-c2nn(-c3ccccc3)cc2C=C2C(=O)CC(C)(C)CC2=O)cc1,-1,6,17,2,-1,nt
O=[N+]([O-])c1ccc(Oc2ccc(F)cc2)c2ccncc12,67*,nt,-1,2,1,32*
CCOC(=O)c1c(C)[nH]c2cc(Br)c(O)cc12,-2,0,-3,1,0,nt
COc1ccccc1Nc1nnc(C)c(=O)[nH]1,0,2,-5,-4,-3,nt
C#CCOCCOCCOCCNc1nc(N2CCOCC2)nc(N2CCN(C(=O)CCCCCCCCCCNC(=O)C(CO)n3cc(CCCCCN)nn3)CC2)n1 (configuration not stated),nt,1,nt,nt,nt,nt
COc1ccc(OC)c(C2C(C#N)=C(N)Oc3c2c(C)nn3-c2cccc(Cl)c2)c1 (configuration not stated),37*,3,10,2,-27,38*
CCC(C)C(C(=O)N1CCNCC1)n1cc(C(N)Cc2ccc(O)cc2)nn1 (configuration not stated),nt,4,nt,nt,nt,nt
O=c1cc(-c2ccccc2Cl)oc2ccc([N+](=O)[O-])c(O)c12,2,2,95,2,0,nt
COc1cc(C(c2c(C)[nH][nH]c2=O)c2c(C)[nH][nH]c2=O)cc(OC)c1OC,96*,6,-5,0,-18,0.51*
Cc1ccc(S(=O)(=O)/N=C2/C=C(C3C(=O)CC(C)(C)CC3=O)C(=O)c3ccccc32)cc1,85*,nt,8,4,-38,9.9*
CCOC(=O)C1C2COc3ccc(C)cc3C2N2C(=O)CN(Cc3ccco3)C(=O)[C@@]12C (some centres not stated),nt,9,nt,nt,nt,nt
COC(=O)CN1C(=O)C2C(C=Cc3ccccc3)N3C(=O)CN(Cc4ccccc4)C(=O)[C@@]3(C)C2C1=O (some centres not stated),nt,3,nt,nt,nt,nt
COc1cc(C(c2c(C)[nH][nH]c2=O)c2c(C)[nH][nH]c2=O)ccc1OS(=O)(=O)c1ccc(C)cc1,98*,4,-5,-2,-7,0.44*
COC(=O)N/N=C\c1ccc(OC(=O)c2ccco2)cc1,40*,nt,45,-2,12,>38

# Bioassay records as filed in PubChem BioAssay.
